Among the data in PubChem BioAssay (NCI) are growth values, retold here.

SMILES strings stand for the structures. The panel holds about 83,000 compounds, 20% with a hit somewhere; the sample as a whole holds those more often.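 Method: cells in 96-well plates; compound added at one concentration; 48 h incubation; percent growth measured; values under 10 scored active.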 A number with no mark means an inactive call. Calls of active or inactive are those of the source.

Some test systems named below: HCT-15 colon; HT29 colon; SNB-75 CNS; SNB-19 CNS; U251 CNS; PC-3 prostate; SK-MEL-5 melanoma; UACC-62 melanoma; LOX IMVI melanoma; SK-MEL-28 melanoma; SK-MEL-2 melanoma; EKVX NSCLC; SN12C renal; UO-31 renal; TK-10 renal; ACHN renal; CAKI-1 renal; A498 renal; CCRF-CEM leukemia; MOLT-4 leukemia.
Common to all, as to assay: NCI-60 one-dose screen, 48 h (100 = growth as untreated, 0 = no growth, -100 = all killed)
Conditions in all cases: 10 µM unless noted

On to `Cn1cc(-c2csc(-c3c[nH]c4ccc(Br)cc34)n2)c2cnccc21`, for which the growth in the test on HCT-15 colon was -78.9% (active); in the test on HT29 colon, -70% (active); in the test with SNB-75 CNS, -95.8% (active); with SNB-19 CNS it was -85.5% (active); with U251 CNS, -85.8% (active); with PC-3 prostate, -79.5% (active). In addition, the growth in the test with SK-MEL-5 melanoma was -67.7% (active); in the test on UACC-62 melanoma, -90.6% (active); with LOX IMVI melanoma, -92.7% (active); with SK-MEL-28 melanoma, -93.6% (active); in the test on SK-MEL-2 melanoma it was -65.7% (active); in the test with EKVX NSCLC, -78.3% (active). Further, the growth is -87.2% (active) in the test with SN12C renal; -96.3% (active) in the test with UO-31 renal; -83.9% (active) in the test with TK-10 renal; -98.6% (active) in the test on ACHN renal; -97% (active) in the test with CAKI-1 renal; -97.3% (active) in the test on A498 renal. The values for the growth with CCRF-CEM leukemia and with MOLT-4 leukemia were -39% (active) and -58.3% (active), respectively.
Consider `CCS/C(Nc1ccccc1)=C(\C#N)C(=O)N/N=C/c1ccc(Cl)cc1Cl`, for which the growth with HCT-15 colon was 19.9%; with HT29 colon, 9.53% (active); with SNB-75 CNS, -6.89% (active); in the test with SNB-19 CNS it was 19.6%; in the test with U251 CNS, 19.1%; with PC-3 prostate it was 31.5%. In addition, the growth in the test with SK-MEL-5 melanoma is 12.4%; with UACC-62 melanoma it was 26.6%; in the test on LOX IMVI melanoma, 34.4%; with SK-MEL-28 melanoma, 60.5%; with SK-MEL-2 melanoma, 28.3%; with EKVX NSCLC it was 47.4%. For the same molecule, the growth was 34.5% with SN12C renal; 41.9% with UO-31 renal; 56.7% in the test on TK-10 renal; 38.2% with ACHN renal; 31.5% with CAKI-1 renal; -2.1% (active) in the test with A498 renal. For the same molecule, the growth in the test on CCRF-CEM leukemia is 9.86% (active); in the test on MOLT-4 leukemia it was 18.3%.
In the case of `Cc1ccccc1NC(=O)c1sc2nc(C)c(C(=O)/C=C/c3ccccc3)cc2c1N`, the growth in the test on HCT-15 colon is -1.44% (active); in the test on HT29 colon, -5.48% (active); with SNB-75 CNS, -7.36% (active); in the test with SNB-19 CNS, 2.8% (active); in the test with U251 CNS, -35% (active); in the test on PC-3 prostate it was 29%. In addition, the growth in the test with SK-MEL-5 melanoma is 17.7%; with UACC-62 melanoma it was 7.17% (active); in the test on LOX IMVI melanoma, -85.9% (active); in the test on SK-MEL-28 melanoma, 42%; with SK-MEL-2 melanoma it was 34.8%; with EKVX NSCLC, 59.6%. The growth is 3.45% (active) in the test with SN12C renal; 19.7% in the test with UO-31 renal; 11.7% in the test with TK-10 renal; 33.3% in the test with ACHN renal; 25.5% in the test with CAKI-1 renal; 29.3% in the test on A498 renal. In addition, the growth is 8.43% (active) with CCRF-CEM leukemia and 17.4% in the test with MOLT-4 leukemia.
For `COC1C[C@H](O[C@@H]2C[C@H](O[C@@H]3C[C@H](O[C@@H]4C(=O)c5c(cc6cc(O[C@H]7C[C@@H](O[C@H]8C[C@@H](O)[C@H](O)C(C)O8)[C@H](O)C(C)O7)c(C)c(O)c6c5O)C[C@H]4C(OC)C(=O)[C@@H](O)[C@@H](C)O)OC(C)[C@H]3O)OC(C)[C@@H]2O)OC(C)[C@@H]1O` (stereo not given in full), the growth is 44.3% in the test with HCT-15 colon; -8.54% (active) in the test on HT29 colon; -59% (active) in the test with SNB-75 CNS; 0.994% (active) in the test with SNB-19 CNS; 0.915% (active) in the test on U251 CNS; 9.36% (active) with PC-3 prostate. In addition, the growth in the test with SK-MEL-5 melanoma is -37.9% (active); in the test on UACC-62 melanoma it was -64.7% (active); with LOX IMVI melanoma, -3.35% (active); in the test with SK-MEL-28 melanoma it was -22.9% (active); with SK-MEL-2 melanoma, -61.7% (active); in the test on EKVX NSCLC it was 7.01% (active). Besides, the growth is 2.57% (active) with SN12C renal; 5.02% (active) with UO-31 renal; 1.34% (active) with TK-10 renal; 6.35% (active) with ACHN renal; 28.6% in the test with CAKI-1 renal; -44.5% (active) in the test on A498 renal. Further, the growth with CCRF-CEM leukemia is 6.53% (active); in the test with MOLT-4 leukemia it was 5.23% (active).
Regarding `CCN1C(=O)N(CC)C2C1NN=c1s/c(=C\c3ccc(Cl)cc3Cl)c(=O)n12` (stereo not given), the growth in the test on HCT-15 colon is 9.51% (active); in the test with HT29 colon it was 2.8% (active); in the test on SNB-75 CNS, 19.7%; with SNB-19 CNS it was 27.9%; with U251 CNS, 11%; in the test on PC-3 prostate, 24.6%. The growth is -20.8% (active) with SK-MEL-5 melanoma; 28.9% with UACC-62 melanoma; 18.3% in the test on LOX IMVI melanoma; 66.1% with SK-MEL-28 melanoma; 45.7% with SK-MEL-2 melanoma; 50.1% in the test with EKVX NSCLC. In addition, the growth in the test with SN12C renal is 21.5%; in the test on UO-31 renal it was 35.9%; in the test on TK-10 renal, 67.7%; in the test with ACHN renal it was 26.7%; with CAKI-1 renal, 21.1%; with A498 renal, 16.9%. Further, the growth is 9.4% (active) with CCRF-CEM leukemia and 12.9% in the test on MOLT-4 leukemia.
In the case of `O=C(/C=C/c1cccs1)c1ccc(Cl)nc1`, the growth was 100% in the test with HCT-15 colon; 101% with HT29 colon; 95.2% in the test on SNB-75 CNS; 102% in the test on SNB-19 CNS; 99.9% in the test on U251 CNS; 104% in the test on PC-3 prostate. Further, the growth in the test on SK-MEL-5 melanoma is 104%; in the test on UACC-62 melanoma it was 97.2%; in the test with LOX IMVI melanoma, 102%; with SK-MEL-28 melanoma, 105%; in the test with SK-MEL-2 melanoma, 98%; in the test on EKVX NSCLC, 102%. The growth with SN12C renal was 103%; in the test on UO-31 renal it was 93.5%; in the test with TK-10 renal it was 84.2%; with ACHN renal, 106%; in the test with CAKI-1 renal it was 94%; with A498 renal it was 85.6%. Also, the growth was 91.4% with CCRF-CEM leukemia and 99.6% with MOLT-4 leukemia.
Take `O=C1C(Cl)=C(Nc2ccc(O)cc2)C(=O)N1Cc1ccc(Cl)cc1`: the growth was 19.7% in the test with HCT-15 colon; 11% in the test on HT29 colon; 59% with SNB-75 CNS; 69.5% with SNB-19 CNS; 47.1% with U251 CNS; 45.9% with PC-3 prostate. For the same molecule, the growth was 50.7% in the test with SK-MEL-5 melanoma; 65.3% in the test on UACC-62 melanoma; 57.7% with LOX IMVI melanoma; 61.6% in the test with SK-MEL-28 melanoma; 66.2% in the test on SK-MEL-2 melanoma; 79% in the test on EKVX NSCLC. For the same molecule, the growth in the test on SN12C renal is 64.9%; with UO-31 renal it was 52.2%; in the test with TK-10 renal, 63.2%; in the test on ACHN renal, 71.4%; in the test on CAKI-1 renal it was 74%; in the test on A498 renal, 75.4%. For the same molecule, the growth in the test with CCRF-CEM leukemia was 4.97% (active); in the test with MOLT-4 leukemia, 16.9%.
